# Source: paper PMC7862700, “An all-to-all approach to the identification of sequence-specific readers for epigenetic DNA modifications on cytosine”
# How the values were obtained:
# Test in all cases: DAPPL (digital affinity profiling via proximity ligation, sequencing); 10 mM Tris-HCl pH 7.5, 50 mM NaCl, 1 mM DTT, 4% glycerol, room temperature, 30 min; GST-TFs on glutathione beads, 16-mer random dsDNA library, 0.1% formaldehyde crosslink after washing; high values mean tight binding
# FEV = biological target: T1, FEV (Homo sapiens, UniProt Q99581 1-238); conditions: protein: recombinant; tags: N-terminal GST; dsDNA, one strand shown
# T1 sequence: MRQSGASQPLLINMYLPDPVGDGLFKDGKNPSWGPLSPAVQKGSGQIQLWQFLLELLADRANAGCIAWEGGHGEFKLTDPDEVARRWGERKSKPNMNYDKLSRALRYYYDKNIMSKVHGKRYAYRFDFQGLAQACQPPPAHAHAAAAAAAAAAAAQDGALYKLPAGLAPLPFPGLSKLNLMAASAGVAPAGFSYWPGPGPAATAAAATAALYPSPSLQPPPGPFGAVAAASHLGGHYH
# Procedure, shortened: (§1)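 Binding signal is each hexamer's read frequency for a factor divided by its frequency in the tag-only sample. The factors were GST-fused human transcription factors from yeast, captured on glutathione beads, DNA-barcoded and pooled with that sample. Pools were incubated with 200 nmole of a random double-stranded 16-mer DNA library in Tris/NaCl/DTT/glycerol buffer at room temperature for 30 min, then washed, crosslinked with 0.1% formaldehyde, proximity-ligated with BsaI/T4 ligase (1 h, 37 °C), PCR-amplified and sequenced on an Illumina NextSeq500.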
# ETV5 = ETV5 (Homo sapiens, UniProt P41161 1-510); conditions: protein: recombinant; tags: N-terminal GST; dsDNA, one strand shown
# ETV5, sequence (P41161 whole entry): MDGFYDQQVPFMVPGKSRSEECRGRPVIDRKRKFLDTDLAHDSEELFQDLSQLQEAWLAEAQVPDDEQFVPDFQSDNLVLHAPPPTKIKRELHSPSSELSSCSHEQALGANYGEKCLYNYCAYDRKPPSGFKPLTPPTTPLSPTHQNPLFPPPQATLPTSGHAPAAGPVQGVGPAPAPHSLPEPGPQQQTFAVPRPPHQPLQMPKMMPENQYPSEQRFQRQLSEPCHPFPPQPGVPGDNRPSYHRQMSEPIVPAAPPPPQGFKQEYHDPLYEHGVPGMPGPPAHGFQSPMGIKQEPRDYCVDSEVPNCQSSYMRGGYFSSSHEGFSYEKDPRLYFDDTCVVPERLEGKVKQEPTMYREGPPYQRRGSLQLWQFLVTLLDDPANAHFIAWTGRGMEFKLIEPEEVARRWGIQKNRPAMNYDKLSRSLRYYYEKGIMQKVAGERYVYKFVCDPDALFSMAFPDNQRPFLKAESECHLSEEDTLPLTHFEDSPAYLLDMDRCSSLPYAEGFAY
# Procedure, shortened: as §1
# HSF1 = HSF1 (Homo sapiens, UniProt Q00613 1-529); conditions: protein: recombinant; tags: N-terminal GST; chain copies: 3; dsDNA, one strand shown
# HSF1, sequence (Q00613 whole entry): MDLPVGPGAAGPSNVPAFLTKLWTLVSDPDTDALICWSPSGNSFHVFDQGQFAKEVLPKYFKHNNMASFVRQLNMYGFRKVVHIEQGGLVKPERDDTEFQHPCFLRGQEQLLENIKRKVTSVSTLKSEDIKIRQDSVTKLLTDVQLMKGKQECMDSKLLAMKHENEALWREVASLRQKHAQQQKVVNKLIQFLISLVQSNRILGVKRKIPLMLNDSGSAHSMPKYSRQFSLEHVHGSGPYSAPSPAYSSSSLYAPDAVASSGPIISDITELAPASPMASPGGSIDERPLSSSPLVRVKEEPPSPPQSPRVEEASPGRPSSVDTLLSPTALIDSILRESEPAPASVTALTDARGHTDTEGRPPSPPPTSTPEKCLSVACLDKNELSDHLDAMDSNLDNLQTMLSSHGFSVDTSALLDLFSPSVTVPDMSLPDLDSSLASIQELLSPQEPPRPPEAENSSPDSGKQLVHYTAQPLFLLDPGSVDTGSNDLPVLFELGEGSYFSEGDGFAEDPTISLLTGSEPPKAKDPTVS
# Procedure, shortened: as §1
# SPIC = biological target: T2, SPIC (Homo sapiens, UniProt Q8N5J4 1-248); conditions: protein: recombinant; tags: N-terminal GST; dsDNA, one strand shown
# T2 sequence: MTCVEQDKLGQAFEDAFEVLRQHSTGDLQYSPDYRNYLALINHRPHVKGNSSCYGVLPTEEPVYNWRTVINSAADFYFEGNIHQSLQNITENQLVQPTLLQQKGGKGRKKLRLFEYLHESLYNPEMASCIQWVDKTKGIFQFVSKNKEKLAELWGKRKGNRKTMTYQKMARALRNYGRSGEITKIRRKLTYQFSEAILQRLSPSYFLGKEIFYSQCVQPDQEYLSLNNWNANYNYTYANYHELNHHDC
# Procedure, shortened: as §1
# ELF4 = ELF4 (Homo sapiens, UniProt Q99607 1-663); conditions: protein: recombinant; tags: N-terminal GST; dsDNA, one strand shown
# ELF4, sequence (Q99607 whole entry): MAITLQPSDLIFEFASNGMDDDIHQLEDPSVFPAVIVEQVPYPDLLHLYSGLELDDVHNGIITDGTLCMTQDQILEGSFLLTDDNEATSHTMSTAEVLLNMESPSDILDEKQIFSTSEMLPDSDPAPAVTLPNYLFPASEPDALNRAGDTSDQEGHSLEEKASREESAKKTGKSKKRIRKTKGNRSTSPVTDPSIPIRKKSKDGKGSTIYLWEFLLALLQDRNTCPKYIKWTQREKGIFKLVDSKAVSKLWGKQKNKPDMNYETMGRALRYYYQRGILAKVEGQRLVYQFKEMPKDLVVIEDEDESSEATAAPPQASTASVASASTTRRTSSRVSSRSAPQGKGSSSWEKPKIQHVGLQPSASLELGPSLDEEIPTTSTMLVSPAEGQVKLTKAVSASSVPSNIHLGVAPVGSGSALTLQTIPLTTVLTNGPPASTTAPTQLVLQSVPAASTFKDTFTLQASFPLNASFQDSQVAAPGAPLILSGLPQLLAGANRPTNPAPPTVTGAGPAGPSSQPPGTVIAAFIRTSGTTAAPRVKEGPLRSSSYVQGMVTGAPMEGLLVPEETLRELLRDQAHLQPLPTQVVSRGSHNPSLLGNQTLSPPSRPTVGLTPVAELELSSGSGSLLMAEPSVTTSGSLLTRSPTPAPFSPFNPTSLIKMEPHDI
# Procedure, shortened: as §1
# ELK4 = biological target: T3, ELK4 (Homo sapiens, UniProt P28324-2 1-405); conditions: protein: recombinant; tags: N-terminal GST; dsDNA, one strand shown
# T3 sequence: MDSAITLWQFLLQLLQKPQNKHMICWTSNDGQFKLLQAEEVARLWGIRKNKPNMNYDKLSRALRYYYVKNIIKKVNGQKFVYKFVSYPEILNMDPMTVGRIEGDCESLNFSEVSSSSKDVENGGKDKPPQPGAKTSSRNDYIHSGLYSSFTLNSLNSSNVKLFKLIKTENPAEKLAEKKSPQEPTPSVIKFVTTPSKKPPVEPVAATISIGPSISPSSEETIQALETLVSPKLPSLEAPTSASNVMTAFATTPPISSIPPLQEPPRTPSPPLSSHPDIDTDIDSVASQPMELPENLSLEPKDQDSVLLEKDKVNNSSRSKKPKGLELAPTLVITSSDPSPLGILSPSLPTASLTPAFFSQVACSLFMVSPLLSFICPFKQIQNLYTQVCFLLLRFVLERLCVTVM
# Procedure, shortened: as §1
# ETV2 = biological target: T4, ETV2 (Homo sapiens, UniProt O00321 1-342); conditions: protein: recombinant; tags: N-terminal GST; dsDNA, one strand shown
# T4 sequence: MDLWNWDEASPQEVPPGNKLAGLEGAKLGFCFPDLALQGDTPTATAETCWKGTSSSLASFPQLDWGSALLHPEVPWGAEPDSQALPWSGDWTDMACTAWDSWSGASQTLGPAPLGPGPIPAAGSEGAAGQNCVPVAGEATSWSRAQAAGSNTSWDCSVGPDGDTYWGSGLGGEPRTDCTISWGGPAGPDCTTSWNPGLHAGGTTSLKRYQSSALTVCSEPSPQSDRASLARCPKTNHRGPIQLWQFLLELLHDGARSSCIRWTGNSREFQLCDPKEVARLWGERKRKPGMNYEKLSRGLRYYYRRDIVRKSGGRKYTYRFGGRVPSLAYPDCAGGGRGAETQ
# Procedure, shortened: as §1
# ELF3 = biological target: T5, ELF3 (Homo sapiens, UniProt P78545 1-371); conditions: protein: recombinant; tags: N-terminal GST; dsDNA, one strand shown
# T5 sequence: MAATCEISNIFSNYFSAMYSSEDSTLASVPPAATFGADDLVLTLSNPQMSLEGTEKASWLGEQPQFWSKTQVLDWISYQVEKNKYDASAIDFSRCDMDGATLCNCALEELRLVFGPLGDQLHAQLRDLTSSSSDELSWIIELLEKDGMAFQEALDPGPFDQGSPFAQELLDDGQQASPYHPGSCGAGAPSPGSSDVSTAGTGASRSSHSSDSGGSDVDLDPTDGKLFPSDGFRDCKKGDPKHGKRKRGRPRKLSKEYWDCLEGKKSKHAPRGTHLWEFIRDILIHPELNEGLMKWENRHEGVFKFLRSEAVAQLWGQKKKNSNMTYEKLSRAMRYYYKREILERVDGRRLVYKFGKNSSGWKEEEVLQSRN
# Procedure, shortened: as §1
# CRX = CRX (Homo sapiens, UniProt O43186 1-299); conditions: protein: recombinant; tags: N-terminal GST; dsDNA, one strand shown
# CRX, sequence (O43186 whole entry): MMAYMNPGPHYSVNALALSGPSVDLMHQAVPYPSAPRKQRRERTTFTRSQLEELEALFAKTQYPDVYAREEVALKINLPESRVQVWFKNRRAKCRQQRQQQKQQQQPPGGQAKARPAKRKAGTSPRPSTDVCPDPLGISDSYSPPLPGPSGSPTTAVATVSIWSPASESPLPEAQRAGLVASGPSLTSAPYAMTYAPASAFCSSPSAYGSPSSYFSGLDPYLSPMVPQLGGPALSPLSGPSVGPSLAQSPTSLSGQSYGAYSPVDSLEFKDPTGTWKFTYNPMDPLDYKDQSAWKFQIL
# Procedure, shortened: as §1
sequence,measurement,setting,value
AACCTA,binding signal,FEV,"1.08 fold enrichment (6-mer frequency, TF over GST control)"
same,binding signal,ETV5,"1.03 fold enrichment (6-mer frequency, TF over GST control)"
same,binding signal,HSF1,"1.18 fold enrichment (6-mer frequency, TF over GST control)"
same,binding signal,SPIC,"1.03 fold enrichment (6-mer frequency, TF over GST control)"
same,binding signal,ELF4,"1.15 fold enrichment (6-mer frequency, TF over GST control)"
same,binding signal,ELK4,"1.07 fold enrichment (6-mer frequency, TF over GST control)"
same,binding signal,ETV2,"1.27 fold enrichment (6-mer frequency, TF over GST control)"
same,binding signal,ELF3,"1.16 fold enrichment (6-mer frequency, TF over GST control)"
same,binding signal,CRX,"1.2 fold enrichment (6-mer frequency, TF over GST control)"
